# An excerpt weighted towards active compounds, which were near 21% of everything screened.
# RORgamma inh – inhibitors of mouse ROR gamma transcriptional activity | 5.4% of 310,000 active | P51450 | Drosophila S2 Gal4-RORgamma UAS-luciferase reporter, 20 h | Potency, µM (highest dose often 53.6 µM), for the others: top-dose activity change, negative = inhibition, most hits filed as inhibitors; further: potency means the concentration at half of the fitted maximal effect; nearly all actives have a fitted effect of over 60% in size
# Target sequence (P51450 whole entry, looked up, the tested form may be a part): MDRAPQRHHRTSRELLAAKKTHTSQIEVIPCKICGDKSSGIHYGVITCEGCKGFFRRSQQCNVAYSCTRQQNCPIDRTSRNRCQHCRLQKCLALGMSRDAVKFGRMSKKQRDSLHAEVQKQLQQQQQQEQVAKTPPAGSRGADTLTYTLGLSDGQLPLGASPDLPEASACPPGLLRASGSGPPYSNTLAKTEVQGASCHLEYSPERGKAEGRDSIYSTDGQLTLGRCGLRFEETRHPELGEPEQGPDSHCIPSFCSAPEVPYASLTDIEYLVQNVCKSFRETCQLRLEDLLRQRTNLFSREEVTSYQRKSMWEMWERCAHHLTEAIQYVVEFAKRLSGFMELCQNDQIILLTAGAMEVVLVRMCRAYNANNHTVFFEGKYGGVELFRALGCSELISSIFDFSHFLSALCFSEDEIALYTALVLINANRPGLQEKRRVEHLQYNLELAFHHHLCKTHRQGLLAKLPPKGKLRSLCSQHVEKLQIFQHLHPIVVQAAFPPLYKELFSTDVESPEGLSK
#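 In this cell-based reporter format, copper sulfate (700 uM final) drives Gal4–ROR gamma fusion expression from a metallothionein promoter in Drosophila Schneider cells; compounds preincubated 1 hr, reporter read after 20 hr at ambient temperature.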
# TDP1 cell CPT – DT40-hTDP1 cell growth loss with CPT; chicken DT40 Tdp1-/-;hTDP1 cells + 20 nM CPT, ATP luminescence, 48 h; 12% of 420,000 active; Potency, µM (series often up to 46.2 µM), inactives show at the top dose activity change, negative = growth inhibition, most hits filed as inhibitors; further: potency means the concentration at half of the fitted maximal effect; nearly all actives have a fitted effect of over 55% in size
#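 Chicken DT40 Tdp1-/- cells complemented with human TDP1, 400 cells/well, exposed to compounds plus 20 nM camptothecin for at least 48 h at 37 C; viability read as ATP content by CellTiter-Glo luminescence.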
# Gal4-VP16 FLuc – inhibits Gal4-VP16 luciferase reporter, ROR gamma counter-screen | Drosophila S2 Gal4-VP16 UAS-luciferase, luminescence, 20 h | Potency, µM (titrated, usually from 53.6 µM), without a hit: at the highest dose activity, negative = inhibition, usual class: inhibitors | 3.5% of 310,000 active | AID 2546;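 further: Gal4-VP16 expression switched on by copper sulfate through the metallothionein promoter; potency means the concentration at half of the fitted maximal effect; nearly all actives have a fitted effect of over 50% in size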
# ELG1 repair inh – blocks ELG1-dependent DNA repair in HEK293T cells. 2.3% of 330,000 active. HEK293T ELG1-luciferase reporter, luminescence, 16 h; DNA damage induced by 5-fluorouridine. Potency, µM (highest dose often 46.1 µM), for the others: top-dose activity change, negative = inhibition, usual class: inhibitors; further: potency means the concentration at half of the fitted maximal effect; nearly all actives have a fitted effect of over 55% in size
#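 5-Fluorouridine DNA damage + compound/DMSO, 2,000 cells/well, 16 h, 37 °C/5% CO2. ONE-Glo, 30 min RT, luminescence. Readout = decrease in reporter signal.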
# IL1B secr inh – blocks inflammasome-driven IL-1 beta release; 4.7% of 360,000 active; THP-1 LPS/ATP IL-1B secretion, AlphaLISA, 16 h; active compounds read low; activity change, % at 57.5 µM; in the data active means activity change below about -50%; inconclusive means mostly about -30% to -49%
#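 THP-1 cells pretreated 1 hr with compounds (up to 57.5 uM final), then stimulated with LPS (250 ng/mL final) plus ATP (1.25 mM final); secreted IL-1B measured by AlphaLISA after 16 hr, decreased signal indicating inhibition.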
# DT40 TDP1 no CPT – qHTS for Inhibitors of human tyrosyl-DNA phosphodiesterase 1 (TDP1): qHTS in cells in absence of CPT; DT40 Tdp1-/- hTDP1 cells, no CPT, ATP luminescence, 48 h; Potency, µM (top dose mostly 46.2 µM), for the others: top-dose activity change, negative = growth inhibition, hits mostly inhibitors; 15% of 420,000 active; further: potency means the concentration at half of the fitted maximal effect; nearly all actives have a fitted effect of over 55% in size
#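 Seeded 400 DT40-hTDP1 cells/well (vehicle DMSO, no 20 nM CPT); pinned compounds; ≥48 hr at 37 °C; CellTiter-Glo luminescence as viability measure.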
# * marks the source's active call; other numbers are inactive results; ? = inconclusive; / = no result given; ! = a repeat was not active; [ ] = another dose, or the depositor's remark. Unless noted, the call rests on the fitted dose curve; in most records, active means well fitted curve in the direction sought with a large enough effect; inconclusive means small, poorly fitted or top-dose-only effect, or another doubt; inactive means no such curve, though single readings can be large; an effect the other way counts as inactive or inconclusive. On the % scale 0 is the no-effect control and ±100 the full control effect.
SMILES,RORgamma inh,TDP1 cell CPT,Gal4-VP16 FLuc,ELG1 repair inh,IL1B secr inh,DT40 TDP1 no CPT
Fc1ccc(N2CCN(c3ncnc4c3nc3n4CCCCC3)CC2)cc1,/,-18.7%,/,/,/,18.4µM*
c1ccc2c[n+](CCCCCCCCCC[n+]3ccc4ccccc4c3)ccc2c1,/,10.5µM*,/,/,/,8.33µM*
Cc1nc2ccccc2c(=O)n1-c1cccc(O)c1,2.2%,-18.3%,12.9%,7.2%,33.5,-17.0%
C=C1C2C[C@]3(C4CC5[C@@]6(C)CC[C@H](O)[C@@]5(C3CC2=O)C4[N+]([O-])(CC)C6)[C@@H]1O (stereo partly specified),-5.0%,11.6%[9.04 µM],-3.2%,/,/,-7.6%[9.04 µM]
Cc1ccc(-c2noc(=O)n2CC(=O)Nc2ccc(S(=O)(=O)NC3CC3)cc2)cc1,8.2%,?,-17.6%,?,4.3,?
CC12CCC3C(CC=C4CC(O)CCC43C)C1C/C(=C\c1ccccc1F)C2=O (stereo unspecified),?,?,-16.7%,-17.6%,22.8,23.1µM*
CC(C)(C)[C@]1(O)C[C@@H]2OC(=O)CC23C(=O)O[C@@H]2OC(=O)[C@H](O)C231 (stereo partly specified),-3.3%,/,3.2%,/,/,/
Cc1ccc(S(=O)(=O)N[C@@H](CCCCN)C(=O)CCl)cc1,?,8.41µM*!,-20.7%,/,-10.7,8.41µM*!
C[C@H]1C[C@H]2[C@@H]3CCC4=CC(=O)C=C[C@]4(C)[C@@]3(F)[C@@H](O)C[C@]2(C)[C@@]1(O)C(=O)CCl,/,-96.9%,/,/,/,0.0531µM*
C=C1[C@@H](C)[C@H]2[C@H](Cc3ccccc3)NC(=O)[C@]23[C@H](OC(C)=O)/C=C/[C@](C)(O)C(=O)[C@@H](C)C/C=C/[C@H]3[C@@H]1O,?,0.181µM*,5.2%,/,/,0.143µM*
CCCCOP(=O)(c1ccc(N(C)C)cc1)C(Nc1ccccc1)c1ccccc1 (stereo unspecified),?,14.6µM*,-10.8%,?,-95.6*,20.6µM*
COc1ccc(C[C@H]2c3cc(OC)c(OC)cc3CCN2C)cc1OC,-24.6%[16.9 µM],/,-4.3%[17 µM],/,/,/
CC(=O)Nc1ccccc1C(=O)OCc1ccccc1F,34.5%,-3.4%,-8.4%,?,11.6,-8.1%
COC(=O)C1=C(c2ccc(F)cc2F)C[C@@H]2CC[C@H]1N2C(=O)N1CCC(O)CC1,/,11.2%,/,16.2%,29.5,-12.9%
CCOC(=O)CCN(SN(C)C(=O)Oc1cccc2c1OC(C)(C)C2)C(C)C,30.8%,/,29.4%,/,/,/
COC(=O)C12CC3=CC(CC3=O)Cc3ccccc3[C@@H]1CNC2=O (stereo partly specified),-11.2%,/,1.4%,/,/,/
C#C[C@]1(O)CCC2C3C(CC[C@@]21C)[C@@]1(C)CC[C@@H](O)CC1=C[C@H]3O (stereo partly specified),/,?,/,-3.2%,21.6,23.1µM*
